The whole screen tested about 33,000 compounds, of which about 40 (0.1%) were called active. This is one part of a sample in which actives are shown more often than they occur. Values without a mark were called inactive. No stated cut-off is given here; in the data, active means z-score below about -3; inactive means the rest.

The nature of the test: inhibitors of measles virus growth in cells, primary screen, measles RdRp inhibitor project, cell-based, single point, HTS (AID 745). The settings on record: infected Vero cells, GFP fluorescence, 64 h; stronger effect = lower value.
Take `COc1nc(SC)nnc1C`: the z-score was -5.82 (active).
For `CC(C)c1ccccc1NC(=O)c1ccccc1`, the z-score is 0.08.
The result for `COc1ccc(NC(=O)CN2C(=O)C3C4CCC(C4)C3C2=O)cc1` (stereo unspecified) reads 0.52.
The result for `O=C(O)c1ccc2c(c1)C(=O)N(c1cccc(Oc3ccc4c(c3)C(=O)N(c3ccccc3)C4=O)c1)C2=O` reads -2.01; that for `O=C(NCc1ccc(F)cc1)c1ccc2c(=O)n(C3CCCC3)c(=S)[nH]c2c1`, -0.53; that for `O=C1COc2ccc(Cl)cc2N1`, 0.06.
Then `Cc1ccc(Cl)cc1N1CCN(C(=O)CCCn2c(=S)[nH]c3cc4c(cc3c2=O)OCO4)CC1`, with 1.87; and `CCOC(=O)c1c(O)cc2ccccc2c1O`, with 0.14; and `COc1ccc(C=Cc2nc3ccccc3[nH]2)cc1`, with -0.15.
Consider `CC(C)Sc1oc(-c2ccc(F)cc2)nc1S(=O)(=O)c1ccc(Cl)cc1`, for which the z-score is -1.46.
With `CC(=O)c1cccc(N2C(=O)c3ccc(C(=O)OCC(=O)c4cccc([N+](=O)[O-])c4)cc3C2=O)c1`, the z-score was -0.12.
Then `O=C(NCCN1CCOCC1)c1cc(Sc2cccc(Cl)c2)nc2ccccc12`, with 0.36; and `CCCCN(C)Cc1c(O)ccc2c(=O)c(Oc3ccc(CC)cc3)c(C(F)(F)F)oc12`, with -0.69.
Turning to `Cc1nn(C)c(C)c1S(=O)(=O)Nc1ccc(C(C)C)cc1`, the z-score was -0.07.
Then `CCCCSc1nnc2c(n1)OC(c1ccc3c(c1)OCO3)N(C(C)=O)c1ccccc1-2` (stereo unspecified), with 0.17; and `Clc1ccc(-c2ncnn2-c2cccc(Cl)c2)cc1`, with -0.25.
The result for `COc1ccc(OC)c(NC(=O)c2c(NCc3ccc(C)o3)sc3c2CCC3)c1` reads -1.95; that for `Cc1ccc(-c2nnn(CC(=O)Nc3ccc(OC(F)(F)F)cc3)n2)cc1`, 0.34.
The result for `O=C(c1ccc(-n2c(=S)[nH]c3ccccc3c2=O)cc1)N1CCN(C2CCCCC2)CC1` reads -0.06; that for `Cc1onc(-c2ccccc2)c1C(=O)N1CCN(c2ccc(OCc3ccccc3)cc2)CC1`, -0.43.
For the compound `CC1CCC(NS(=O)(=O)c2ccc3c(c2)oc(=O)n3C)CC1` (stereo unspecified), the z-score was -0.87.
The result for `CCOC(=O)c1c(C)nc2c(C#N)c(C)n(-c3ccccc3)c2c1-c1ccc(Br)cc1` reads 3.74; that for `COc1cc(C(=O)Nc2ccc(C(C)=O)cc2)cc(OC)c1OC`, 0.14.
The result for `CC1=C(C(=O)OCC(C)C)C(c2ccc(OCc3ccccc3)cc2)N2C(=O)CCSC2=N1` (stereo unspecified) reads -0.14.
For the compound `CCCCNC(=O)c1ccc[nH]c1=S`, the z-score is 0.16.
The result for `CCn1c(SCC(=O)Nc2ccc(F)cc2)nc2c(c1=O)SC(C)C2` (stereo unspecified) reads -0.54.

Source of the values: PubChem BioAssay AID745 (Emory University Molecular Libraries Screening Center, 2007).
